Data taken from PubChem BioAssay (Tox21).
“And” between values parts separate entries of the source, which are not always exact repeats. Identical values can stand only once. Records with an inconclusive call do not appear. Entries that show only a call come without a potency. A number with no mark means an inactive call. The source made the active and inactive calls. Calls come from the whole dose curve; as a rule, active = well fitted cell-killing curve with a large enough effect in the repeat runs; inconclusive = weak or mixed curves, or effect the other way; inactive = flat fitted curve, though single readings scatter.

What was measured:
[1] = cAMP Responsive Elements (CRE) small molecule antagonists, cell-based qHTS assay: qHTS cell viability counter screen (AID 2060913); note: nearly all actives have a fitted effect of over 40% in size
Method in brief: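 Steps: cells plated and held 18 hrs at 37 C/5% CO2; compounds and NKH477 (0.25 uM final) added; 3 hrs incubation; reporter substrate read; CellTiter-Glo added to measure cytotoxicity by luminescence.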

[2] = cAMP Responsive Elements (CRE) small molecule agonists, cell-based qHTS assay: qHTS cell viability counter screen (AID 2060914); note: nearly all actives have a fitted effect of over 50% in size
Method in brief: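 Cytotoxicity was measured as ATP luminescence (CellTiter-Glo, 30 min at room temperature) in the same wells as the CRE-bla FRET read-out. HEK293T CRE-bla cells had 3 h compound exposure at 37C/5% CO2.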
Potency is the fitted concentration of half-maximal effect.

## NCc1ccccc1Sc1ccccc1CO
[1]
  Potency: inactive
[2]
  Potency: inactive

## CN1CCN(c2c(F)cc3c(=O)c(C(=O)O)cn4c3c2SCC4)CC1
[1]
  Potency: inactive
[2]
  Potency: inactive

## Clc1nc(C(Cl)(Cl)Cl)c(Cl)c(Cl)c1Cl
[1]
  Potency: inactive
[2]
  Potency: inactive

## CCO[Si](CCCNC(N)=O)(OCC)OCC
[1]
  Potency: inactive
[2]
  Potency: inactive

## CC(C)c1c(C(=O)Nc2ccccc2)c(-c2ccccc2)c(-c2ccc(F)cc2)n1CC[C@@H](O)C[C@@H](O)CC(=O)O
[1]
  Potency: inactive
[2]
  Potency: inactive

## NC(=O)NS(=O)(=O)c1ccc(N)cc1
[1]
  Potency: inactive
[2]
  Potency: inactive

## COc1c(C)c2c(c(O)c1C/C=C(\C)CCC(=O)OCCN1CCOCC1)C(=O)OC2
[1]
  Potency: inactive
[2]
  Potency: inactive

## Cc1c(NC(=O)c2cccnc2)c(=O)n(-c2ccccc2)n1C
[1]
  Potency: inactive
[2]
  Potency: inactive

## CCCOC(C(=O)OC1CCN(C)CC1)(c1ccccc1)c1ccccc1
[1]
  Potency: inactive
[2]
  Potency: inactive

## O=[N+]([O-])C1(Br)COCOC1
[1]
  Potency: inactive
[2]
  Potency: inactive

## OCCCCCCCl
[1]
  Potency: inactive
[2]
  Potency: inactive

## CC(C)(Oc1ccc(Cl)cc1)C(=O)O
[1]
  Potency: inactive
[2]
  Potency: inactive

## CC1CC(OC(=O)c2ccccc2O)CC(C)(C)C1 (stereo not drawn)
[1]
  Potency: inactive
[2]
  Potency: inactive

## CO[C@@H]1COCC[C@@H]1N[C@@H]1CC[C@@](C(=O)N2CCc3ncc(C(F)(F)F)cc3C2)(C(C)C)C1
[1]
  Potency: inactive
[2]
  Potency: inactive

## O=C(O)c1cc2ccccc2nc1C(=O)O
[1]
  Potency: inactive
[2]
  Potency: inactive

## CCCCCCCCCCCCN(CCCCCCCCCCCC)CCCCCCCCCCCC
[1]
  Potency: inactive
[2]
  Potency: inactive

## C[C@H](CCC(=O)NCC(=O)O)[C@H]1CC[C@H]2[C@@H]3[C@H](O)C[C@@H]4C[C@H](O)CC[C@]4(C)[C@H]3C[C@H](O)[C@]12C
[1]
  Potency: inactive
[2]
  Potency: inactive

## CCCCCCCCCCCCCCCCCC(=O)OCC(O)CO (stereo not drawn)
[1]
  Potency: inactive
[2]
  Potency: inactive

## Cc1ccccc1C#N
[1]
  Potency: inactive
[2]
  Potency: inactive

## CC(=O)CC(=O)OC(C)(C)C
[1]
  Potency: inactive
[2]
  Potency: inactive

## Cc1ccc(C(=O)O)o1
[1]
  Potency: inactive
[2]
  Potency: inactive

## CC(C)C(=O)O
[1]
  Potency: inactive
[2]
  Potency: inactive

## CCN(CC)CCNC(C(=O)OCCC(C)C)c1ccccc1 (stereo not drawn)
[1]
  Potency: inactive
[2]
  Potency: inactive

## C[C@H]1NCc2cc(-c3ccc4c(=O)c(C(=O)O)cn(C5CC5)c4c3OC(F)F)ccc21
[1]
  viability change, negative = cytotoxic: 4.45% [at 18.9 µM]
[2]
  activity change, negative = cytotoxicity: -2.79% [at 18.9 µM]

## Cc1cc(CC(=O)O)c(C)n1-c1ccc(Cl)cc1
[1]
  Potency: inactive
[2]
  Potency: inactive

## NC(=O)c1ccc([N+](=O)[O-])cc1
[1]
  Potency: inactive
[2]
  Potency: inactive

## CCCCOC(=O)CCCCCCCCC(=O)OCCCC
[1]
  Potency: inactive
[2]
  Potency: inactive

## c1ccc2c(c1)c1cccc3ccc4cccc2c4c31
[1]
  Potency: inactive
[2]
  Potency: inactive

## CCCCCCCCCCCCCC[N+](C)(C)C
[1]
  Potency: 52.7 µM (active) and 48.5 µM (active)
[2]
  Potency: 52.7 µM (active)

## Cc1cccc2cccnc12
[1]
  Potency: inactive
[2]
  Potency: inactive

## NC1CCN(c2nc3c(cc2F)c(=O)c(C(=O)O)cn3-c2ccc(F)cc2F)C1 (stereo not drawn)
[1]
  Potency: inactive
[2]
  Potency: inactive

## Clc1ccc2c(c1)Nc1ccccc1S2
[1]
  Potency: inactive
[2]
  Potency: inactive

## Cc1cc(C)c(N=Nc2c(O)c(S(=O)(=O)O)cc3cc(S(=O)(=O)O)ccc23)cc1C
[1]
  viability change, negative = cytotoxic: 13% [at 8.39 µM]
[2]
  activity change, negative = cytotoxicity: 4.39% [at 8.39 µM]

## O=C(c1ccc(O)cc1)c1ccc(O)c(O)c1O
[1]
  Potency: inactive
[2]
  Potency: inactive

## O=[N+]([O-])c1ccc(CO)cc1
[1]
  Potency: inactive
[2]
  Potency: inactive

## CCCCOC(=O)C(C)CC (stereo not drawn)
[1]
  Potency: inactive
[2]
  Potency: inactive

## CC(C)(C)C1CCCCC1O (stereo not drawn)
[1]
  Potency: inactive
[2]
  Potency: inactive

## CCOC(=O)c1ncn2c1CN(C)C(=O)c1cc(F)ccc1-2
[1]
  Potency: inactive
[2]
  Potency: inactive

## O=C(O[C@@H]1Cc2c(O)cc(O)cc2O[C@@H]1c1cc(O)c(O)c(O)c1)c1cc(O)c(O)c(O)c1
[1]
  Potency: inactive
[2]
  Potency: inactive

## CC(=O)OCC(CCn1cnc2cnc(N)nc21)COC(C)=O
[1]
  Potency: inactive
[2]
  Potency: inactive

## c1ccc2c(c1)Cc1ccccc1-2
[1]
  Potency: inactive
[2]
  Potency: inactive

## C=CCCCCCCCCCCCCCCCC
[1]
  viability change, negative = cytotoxic: -4.37% [at 8.39 µM]
[2]
  activity change, negative = cytotoxicity: -18.5% [at 8.39 µM]

## C=C(C)C(=O)OCCOC(=O)CC(C)=O
[1]
  Potency: inactive
[2]
  Potency: inactive

## O=C(OC[C@H]1O[C@@H](OC(=O)c2cc(O)c(O)c(OC(=O)c3cc(O)c(O)c(O)c3)c2)[C@H](OC(=O)c2cc(O)c(O)c(OC(=O)c3cc(O)c(O)c(O)c3)c2)[C@@H](OC(=O)c2cc(O)c(O)c(OC(=O)c3cc(O)c(O)c(O)c3)c2)[C@@H]1OC(=O)c1cc(O)c(O)c(OC(=O)c2cc(O)c(O)c(O)c2)c1)c1cc(O)c(O)c(OC(=O)c2cc(O)c(O)c(O)c2)c1
[1]
  viability change, negative = cytotoxic: -4.21% [at 18.9 µM]
[2]
  activity change, negative = cytotoxicity: -4.58% [at 18.9 µM]
